# Compound activity from PubChem.
# Hits are enriched below; roughly 11% of the tested compounds scored in any of these assays.
# ALDH1A1 block: qHTS Assay for Inhibitors of Aldehyde Dehydrogenase 1 (ALDH1A1); Aldehyde dehydrogenase 1A1 (Homo sapiens), P00352; Purified ALDH1A1, NADH fluorescence, propionaldehyde substrate; Potency, µM (top dose mostly 75.3 µM), inactives show top-dose activity, negative = inhibition, hits mostly inhibitors; hit rate 7.3% among 220,000; AID 1030, 2008;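 also: potency is read from the fitted curve at half-maximal effect; plate controls were no enzyme wells and a reference inhibitor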
# Target sequence (P00352 whole entry, looked up): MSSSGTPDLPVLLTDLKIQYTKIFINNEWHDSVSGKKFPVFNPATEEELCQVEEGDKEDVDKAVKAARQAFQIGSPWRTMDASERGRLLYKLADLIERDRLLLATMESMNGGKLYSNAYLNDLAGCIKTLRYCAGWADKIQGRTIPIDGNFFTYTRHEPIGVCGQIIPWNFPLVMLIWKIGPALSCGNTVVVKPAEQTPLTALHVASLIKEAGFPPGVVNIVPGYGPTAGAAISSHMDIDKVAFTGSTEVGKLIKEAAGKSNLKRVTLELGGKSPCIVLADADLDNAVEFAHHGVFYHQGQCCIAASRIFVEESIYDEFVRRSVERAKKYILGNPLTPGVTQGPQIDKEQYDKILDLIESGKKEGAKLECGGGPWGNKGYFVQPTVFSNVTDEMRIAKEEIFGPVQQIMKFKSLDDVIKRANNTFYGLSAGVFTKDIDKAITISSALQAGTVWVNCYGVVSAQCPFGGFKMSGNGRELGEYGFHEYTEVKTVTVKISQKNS
# HPGD inh: qHTS Assay for Inhibitors of HPGD (15-Hydroxyprostaglandin Dehydrogenase). AID 894, 2007. purified HPGD, NADH fluorescence kinetic, PGE2 substrate. hit rate 4.3% among 150,000. Potency, µM, for the others: top-dose activity change, negative = inhibition, hits mostly inhibitors. 15-hydroxyprostaglandin dehydrogenase [NAD(+)] (Homo sapiens), P15428; also: potency is read from the fitted curve at half-maximal effect
#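 20 nM HPGD preincubated 15 min at room temperature with compound in 50 mM Tris-HCl pH 8, 0.01% Tween 20. Started with 1 mM NAD+ and 30 uM prostaglandin E2; NADH fluorescence (360/450 nm) read 5 times over 30-s intervals, last minus first.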
# PNC assembly inh: High Content Assay for Compounds that inhibit the Assembly of the Perinucleolar Compartment; hit rate 3.1% among 140,000; activity change (PNC), negative = inhibition, % at 10 µM; PC3M PTB-GFP, PNC prevalence imaging, 16 h; hits give low values;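 active = readout at or below -70, meaning at least 70% loss of cells showing the perinucleolar compartment, a nuclear body marking cancer cells; inconclusive = readout between -30 and a set limit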;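 also: plate controls were DMSO wells for no effect and camptothecin positive control wells for full effect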
#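 Read-out is percentage of cells bearing a perinucleolar compartment, from automated 20x imaging of fixed, Hoechst-stained PC3M PTB-GFP cells. Cells were seeded 4 h, then exposed 16 h to compound (23 nl of library stock) in duplicate plates.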
# * hit, by the source's call; ? = inconclusive; . = no result given; [ ] = remark or other dose. Unless noted, calls follow the shape of the dose curve; as a rule, active = well fitted inhibition curve with a large enough effect (not every such curve was filed as active); inconclusive = small, poorly fitted or top-dose-only effect, or another doubt; inactive = no such curve, though single readings can be large or run the other way. Unless noted, % is scaled to controls: 0 for no effect and ±100 for the full control effect.
SMILES,ALDH1A1 block,HPGD inh,PNC assembly inh
Cc1ccccc1NCc1ccc(O)c2ncccc12,3.98µM*,-2.0%,-11.3
N#Cc1cccc(NC(=O)N2CC3(CCN(C(=O)c4cccc(F)c4)CC3)C2)c1,?,-23.6%,.
O=C(NCCC1=CCCCC1)C(=O)NCc1ccncc1,-0.7%,.,.
Cc1ccc([N+](=O)[O-])cc1S(=O)(=O)N1CCCC1,-9.1%,.,89.7
CC(C)=CCN1CCN(Cc2cn[nH]c2C2CCCCC2)CC1CCO (configuration not stated),9.7%,.,.
Cc1nnc(SCC(=O)Nc2ccccc2C(=O)NC2CC2)s1,0.2%,-3.3%,-21.8
Cc1ccc2nc(SC(C(=O)c3ccccc3)c3ccccc3)nc(C)c2c1 (configuration not stated),?,-11.2%,-27.0
CCOC(=O)C1=C(c2cccc(Oc3ccccc3)c2)NC(=S)NC1C (configuration not stated),0.316µM*,-25.6%,3.3
COc1ccc(N2C(=O)/C(=C/c3ccc([N+](=O)[O-])cc3)N=C2C)c(OC)c1,-12.2%,.,.
CCOc1ccc(CN(CCC#N)C(=S)NC(=O)c2ccccc2)cc1,?,-8.6%,-12.5
CCCC(=O)Nc1cccc(-c2nc3cc(C)c(C)cc3o2)c1,?,?,34.6
C[N+](C)(C)c1ccc(/C=N/Nc2nc(Cl)c(C#N)c(Cl)c2Cl)cc1,15.8µM*,-23.8%,?
CCC(CC)NC(=O)COC(=O)c1ccc(NS(=O)(=O)c2ccc3c(c2)OCCO3)cc1,?,25.1µM*,39.4
O=C(CCNc1cccc(C(F)(F)F)c1)c1ccco1,2.51µM*,-8.6%,15.7
CCOc1ccc(C(=O)Nc2ccccc2N2CCOCC2)cc1,-7.7%,-5.2%,26.3
COc1ccc2c(C)cc(SCC(=O)N3CCOCC3)nc2c1,22.4µM*,-21.8%,20.4
Cc1c([N+](=O)[O-])cc(C(=O)Oc2cccc(C(=S)N3CCOCC3)c2)cc1[N+](=O)[O-],-7.9%,.,.
COc1cccc(C2CC(C(F)(F)F)n3ncc(C(=O)NCC4CCCO4)c3N2)c1 (configuration not stated),2.7%,14.1µM*,6.6
COc1cccc(C(=O)Cn2c(Br)nc3c2c(=O)n(C)c(=O)n3C)c1,0.1%,-12.4%,13.1
CC1C(=O)NN=C1C(=O)N/N=C/c1cccs1 (configuration not stated),0.8%,.,.
CC(C)Cn1c(N)c(C(=O)COC(=O)c2cc(F)cc(F)c2)c(=O)n(C)c1=O,4.3%,.,.
Cc1csc(-c2cnn(-c3ccccc3)c2NC(=O)c2cccc(C(F)(F)F)c2)n1,2.5%,-14.2%,24.4
CC(Oc1ccccc1Cl)C(=O)N1CCOCC1 (configuration not stated),?,28.2µM*,12.4
Nc1n[nH]c(=S)n1/N=C1/C(=O)Nc2ccccc21,7.94µM*,.,.
Cc1[nH]c2ccccc2c1C1(O)C(=O)N(C(C)C)c2ccccc21 (configuration not stated),?,-2.2%,25.7
SMILES,ALDH1A1 block,HPGD inh,PNC assembly inh
O=C(COC(=O)C1CC2C=CC1C2)Nc1ccccc1F (configuration not stated),12.6µM*,.,.
N#C/C(=C(/O)COC(=O)CSc1ccc2ccccc2c1)c1nc2ccccc2[nH]1,-2.9%,-16.2%,-80.4*
Cc1cccc(NC(=O)c2ccccc2NC(=O)C2CCCCC2)c1C,?,2.51µM*,15.9
CN(C)S(=O)(=O)c1ccc(NC(=O)c2ccncc2)cc1,-0.3%,.,.
Clc1ccc(Cl)c(Nc2ccnc(SCc3ccccc3)n2)c1,-7.9%[13.5 µM],-1.4%,.
N#Cc1cnn2ccn(C3OC(CO)C(O)C3O)c12 (configuration not stated),16.7%,.,.
COc1ccc(N2CCCn3c2nc2c3c(=O)n(Cc3ccccc3F)c(=O)n2C)c(OC)c1,11.2µM*,?,-15.5
Cc1nn(C)cc1CN(C)Cc1c(C(=O)N(C)Cc2ccccc2)nc2ccccn12,12.7%,.,.
Cc1ccc(S(=O)(=O)N(C)C)cc1NC(=O)c1cccnc1Oc1ccccc1,28.2µM*,.,.
c1ccc(COc2ccc(CNCc3cccnc3)cc2)cc1,2.0%,.,.
c1ccc2c(Nc3ccc4c(c3)OCCO4)c3c(nc2c1)CCCC3,-1.5%,.,.
O=c1c(-c2ccc(F)c(F)c2)nc2cncnc2n1Cc1ccc(F)cc1,-13.1%,-13.9%,.
COc1ccccc1NC(=O)CSc1nnc(COc2ccccc2OC)n1C,15.0%,.,.
COc1cccc(CNC(=O)CCC2CCCN(C(=O)c3ccc(C)nc3)C2)c1 (configuration not stated),1.6%,.,.
Cc1c(-c2ccccc2)[n+](=O)c2c(n1[O-])CCCCC2,2.5%,-3.5%,-0.6
O=C(O)[C@H]1CCCNC1,6.9%,5.8%,.
CCOC(=O)c1ccc(-n2c(O)c(/C=N/NC(=O)C3COc4ccccc4O3)c3ccccc3c2=O)cc1 (configuration not stated),-15.2%,?,41.7
COc1ccc(C(=O)C[n+]2cn(C(F)F)c3ccccc32)c(F)c1,10µM*,.,.
CN(C)CCN1C(=O)NC(C)(c2ccc([N+](=O)[O-])cc2)C1=O (configuration not stated),-8.1%,.,.
S=c1[nH]nc(COc2cccc(Cl)c2)n1Cc1ccccc1,-8.2%,.,.
CCOC(=O)CSC1=C(C#N)C(c2ccc(C)s2)CC(=O)N1 (configuration not stated),9.8%,-8.6%,-87.8*
CCOC(=O)c1[nH]c2ccc(OC)cc2c1NC(=S)N1CCN(c2ccccc2)CC1,25.1µM*,-18.3%,-21.9
CCOC(=O)N1CCN(CC(=O)c2ccc3c(c2)CCN3C(C)=O)CC1,25.1µM*,-2.6%,8.1
CN(C)Cc1ccccc1-c1ccc2ncnc(N(C)C)c2c1,2.8%,.,.
O=C(O)Cc1cccnc1,-4.0%[13.5 µM],-6.9%,.
SMILES,ALDH1A1 block,HPGD inh,PNC assembly inh
CCCC(=O)Nc1ccc(NC(=O)c2cccc(OC)c2)nc1,3.9%,3.9%,-18.4
CCN(Cc1ccncc1)Cc1c(O)ccc2cc(Br)ccc12,0.562µM*,.,.
Cc1ccc(Cn2ccc(O)c(Cc3ccccc3)c2=O)cc1,7.8%,.,.
COc1ccc(C(=O)N2CCC3(CCN(C(=O)Nc4cccc(F)c4)CC3)CC2)cc1,?,-5.9%,.
CN(C)N1C(N)=C(C#N)C(c2cccs2)C2=C1CC(C)(C)CC2=O (configuration not stated),10µM*,.,.
Cc1cccc(OCc2nnc(SCC(=O)N3CC(=O)Nc4ccccc43)o2)c1,5.2%,.,.
O=c1ccc2c(o1)/C(=C/C=C(Cl)Cl)CCC2,7.08µM*,-22.3%,-21.0
Cc1ccccc1-c1oc(C)c(C)[n+]1[O-],1.2%,.,.
CCCc1cc(C(=O)OC)c(NC(=O)CCCC(=O)O)s1,8.1%,.,.
Cc1nc2cnc(Oc3cccc(Cl)c3)nc2n(CCC#N)c1=O,-9.7%,-14.9%,.
Cc1cc(Cl)c(S(=O)(=O)N2CCN(c3ccc(F)cc3)CC2)cc1OCC(=O)NC1CCCCC1,-3.9%,-19.3%,?
O=C(OC1Cc2c(O)cc(O)cc2OC1c1cc(O)c(O)c(O)c1-c1c(C2Oc3cc(O)cc(O)c3CC2O)cc(O)c(O)c1O)c1cc(O)c(O)c(O)c1 (configuration not stated),4.5%,-28.9%,.
COc1ccc2nc(SCC(N)=O)cc(C)c2c1,1.9%,-12.1%,3.3
O=C1C(Cl)=C(NCC2CCCO2)C(=O)N1C1CCCCC1 (configuration not stated),3.98µM*,-24.8%,58.7
O=C(O)CSc1c2c(nc3cc(C(=O)N4CCCC4)ccc13)CCCC2,-4.6%,.,.
CCOC(=O)N1CCN(C(=O)C2CCC(CNS(=O)(=O)c3ccc(Cl)cc3)CC2)CC1 (configuration not stated),-2.0%,-3.6%,-14.1
Cc1cc(C)n(CC(=O)O)c(=O)c1[N+](=O)[O-],-28.0%,.,.
COc1ccc(Cl)cc1NC(=O)Cn1cccc1,12.6µM*,-16.3%,33.6
